NPC1 prom act = activates the NPC1 promoter; Huh7 NPC1 promoter luciferase reporter, 24 h; AID 485313; 320,000 tested, 2.4% active; Potency, µM (highest dose often 9.22 µM), for the others: top-dose activation, actives largely listed as activators; further: % of control where 0% means no effect; nearly all actives have a fitted effect of over 60% in size
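NPC1 promoter–luciferase Huh7 cells; 24 h compound; luminescence.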
Rab9 prom act = activates the Rab9 promoter. Huh7 Rab9 promoter-luciferase reporter, luminescence, 24 h. Potency, µM (series often up to 9.22 µM), inactives show top-dose activation, negative = inhibition, actives largely listed as activators. 320,000 tested, 2.8% active. AID 485297; further: % of control where 0% means no effect; nearly all actives have a fitted effect of over 60% in size
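Promoter activation is measured as luciferase luminescence in Huh7 cells stably transfected with a Rab9 promoter–luciferase construct, following 24 h compound exposure at 37 °C and 10 min reagent incubation at ambient temperature.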
FLuc modulator = inhibits or activates purified firefly luciferase, miR-21 counter-screen; P08659; purified FLuc, Km substrates, luminescence inhibition; Potency, µM (top dose mostly 57.5 µM), for the others: at the highest dose activity change, negative = inhibition, actives largely listed as inhibitors; 360,000 tested, 6.9% active;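 further: plate controls were vehicle for no effect and reference inhibitor for full effect; nearly all actives have a fitted effect of over 55% in size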
Target sequence (P08659 whole entry, looked up): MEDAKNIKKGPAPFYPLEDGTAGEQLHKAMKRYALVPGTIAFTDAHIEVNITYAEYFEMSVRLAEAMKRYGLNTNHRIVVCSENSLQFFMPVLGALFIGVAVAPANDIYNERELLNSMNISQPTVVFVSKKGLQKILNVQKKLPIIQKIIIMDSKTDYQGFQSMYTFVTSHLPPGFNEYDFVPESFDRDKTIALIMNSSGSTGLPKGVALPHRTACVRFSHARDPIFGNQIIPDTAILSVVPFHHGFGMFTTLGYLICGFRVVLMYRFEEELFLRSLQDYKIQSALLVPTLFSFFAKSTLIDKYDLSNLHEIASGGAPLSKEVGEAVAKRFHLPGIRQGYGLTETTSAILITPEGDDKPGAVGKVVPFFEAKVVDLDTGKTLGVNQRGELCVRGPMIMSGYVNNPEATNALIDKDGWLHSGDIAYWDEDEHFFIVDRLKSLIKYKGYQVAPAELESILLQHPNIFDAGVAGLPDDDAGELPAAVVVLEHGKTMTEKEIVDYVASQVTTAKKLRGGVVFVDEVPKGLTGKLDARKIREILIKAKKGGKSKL
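Purified P. pyralis luciferase (10nM final) with 10uM D-luciferin and 10uM ATP (Km levels) in 50mM Tris acetate pH 7.5, 10mM Mg acetate, 0.01% Tween-20, 0.05% BSA; qHTS 6-point titration, ~60 µM downward; luminescence read.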
KinaseGlo FLuc = counter-screen: inhibitors of Kinase-Glo firefly luciferase | Kinase-Glo luciferase, ATP luminescence, 8 min | AID 1379 | Potency, µM (titrated, usually from 38.3 µM), for inactives: at the top dose activity change, negative = inhibition, hits mostly inhibitors | 200,000 tested, 0.28% active | Q27757; further: on the % scale 0 is the no-effect control and ±100 the full control effect; nearly all actives have a fitted effect of over 60% in size
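Substrate mix (final 50 mM imidazole pH 7.2, 50 mM KCl, 7 mM MgCl2, 10 uM ATP, 0.01% Tween 20, 0.05% BSA) plus pin-tool compound, then Kinase-Glo detection mix; 8 min ambient, luminescence read.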
ELG1 genotoxic = genotoxicity induction in ELG1-luciferase HEK293T cells; HEK293T ELG1-luciferase reporter, luminescence, 16 h; Potency, µM (doses to about 46 µM), without a hit: top-dose activity change, positive = activation, most hits filed as activators; 330,000 tested, 1.3% active; AID 504466; further: % of control where 0% means no effect; nearly all actives have a fitted effect of over 60% in size
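ELG1-luciferase HEK293T cells, 2,000/well; compound pinned in; 16 hr, 37 °C, 5% CO2; ONE-Glo, 30 min RT; luminescence on CCD imager.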
SMN2 splice enh = increases expression of the SMN2 splice variant; HEK293 SMN2-luciferase splicing reporter, luminescence, 30-36 h; AID 1458; 210,000 tested, 2.8% active; Potency, µM (doses to about 46.1 µM), without a hit: at the top dose activity change, positive = activation, hits mostly activators; further: % of control where 0% means no effect; nearly all actives have a fitted effect of over 55% in size
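qHTS luciferase splicing reporter: luminescence rises when SMN2 exon 7 is included in transfected HEK293 cells. Compound exposure lasted 30-36 h at 37C, with 4.5 mM final sodium butyrate as control, followed by a ONE-Glo read.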
The depositor's hits bear a star; ? = inconclusive; . = no result given; [ ] = remark or other dose. The list is not random: actives were taken first. Their share in the collection is about 7.3%. The call rests on the fitted dose curve; in most records, active means well fitted curve in the direction sought with a large enough effect; inconclusive means small, poorly fitted or top-dose-only effect, or another doubt; inactive means no such curve, though single readings can be large; an effect the other way counts as inactive or inconclusive. Potency means the concentration at half of the fitted maximal effect.

SMILES | NPC1 prom act | Rab9 prom act | FLuc modulator | KinaseGlo FLuc | ELG1 genotoxic | SMN2 splice enh
O=C(NCc1ccc(Cl)cc1)NC1COc2ccccc2C1 (centres undefined) | . | . | -5% | . | . | .
Cc1nc(-c2cccc(NC(=O)c3ccc(Br)o3)c2)cs1 | 12% | -2% | ? | . | -11% | .
COc1ccc(-n2nc(C(=O)N3CCN(c4ccccc4OC)CC3)c3c4ccccc4n(C)c3c2=O)cc1Cl | . | . | 1% | . | . | ?
Oc1ccccc1-c1csc(-c2ccccc2)n1 | -5% | ? | 5.4µM* | -21% | -11% | ?
O=C(O)CCCNc1cc(N2CCC3(CC2)OCCO3)c2noc3c2c1C(=O)c1ccccc1-3 | 4µM* | 2.2µM* | 11µM* | -23% | ? | -36%
COCCCn1c(C(=O)NCCN2CCOCC2)cc2c(=O)n3ccccc3nc21 | -4% | -2% | 2.7µM* | . | 10% | .
O=C(/C=C/c1cccc(Oc2ccccc2)c1)N1CCOCC1 | ? | 1.6µM* | 15µM* | -16% | ? | .
Cc1nc2cc(NC(=O)NCc3ccc4c(c3)OCO4)ccc2o1 | -3% | -2% | -2% | 3% | 1% | -2%
CC1CCN(S(=O)(=O)c2ccc3c(c2)N(CC(=O)N2CCN(c4ccccc4)CC2)C(=O)CO3)CC1 | . | . | -3% | . | . | 0%
COc1cccc2cc(C(=O)N3CCCCC3C)c(=O)oc12 (centres undefined) | -5% | -2% | 0% | -1% | 3% | -2%
CC(=O)OC1CC(C)OC(C)O1 (centres undefined) | . | . | . | . | . | 5%
CCOC(=O)c1c(C)c(-c2ccccc2)n(CC(=O)NC2CCCCCC2)c1C | . | . | -19% | . | . | 16%
COc1ccc(NC(=O)/C=C/c2ccc(Br)o2)cn1 | 21% | 26% | ? | . | 1% | .
C=CCOC(=O)c1ccc(N2CCN(c3ccccc3)CC2)nc1 | 23% | 21% | 17µM* | . | 4% | .
CC(C)c1cc(C(=O)N/N=C/c2ccco2)n[nH]1 | ? | ? | 17µM* | -10% | ? | 16µM*
CCCCN1C(=O)C(O)(CC(=O)c2ccc(C(C)(C)C)cc2)c2ccccc21 (centres undefined) | . | . | 4% | . | . | 5%
Cn1nnnc1SCc1cccc(CSc2nnnn2C)n1 | 1% | 5% | 7% | -7% | ? | 14%
Cc1cn(C)c(CC(=O)NCc2ccccc2Cl)c1C(=O)O | . | . | -17% | . | . | .
CC(=O)Nc1ccc(S(=O)(=O)NCC2CCC(C(=O)NCCc3ccc(C)cc3)CC2)cc1 (centres undefined) | . | . | -4% | . | . | .
Cc1ccc(OCC(=O)Nc2ccc(F)cc2)cc1 | -1% | -5% | 15µM* | -4% | ? | 19%
Fc1ccc(Nc2nc3ccccc3c3nncn23)c(Cl)c1 | . | . | -1% | . | . | 5%
CCN(CC)C(=O)c1sc2nc(-c3ccc(OC)cc3)cn2c1C | 1.8µM* | ? | 7.6µM* | -4% | ? | ?
CSc1ccc(CNC(=O)C2CCCN(S(=O)(=O)N(C)c3ccc(F)cc3)C2)cc1 (centres undefined) | . | . | -1% | . | . | -59%
COc1ccc(-n2ncc3c(NCCCN4CCOCC4)ncnc32)cc1 | ? | ? | 11µM* | 1% | 9.2µM* | -2%
O=C(OCC(=O)N1CCN(c2ccccc2)CC1)c1cnc(Cl)c(Cl)c1 | 4% | -3% | -9% | 3% | -4% | -8%
SMILES | NPC1 prom act | Rab9 prom act | FLuc modulator | KinaseGlo FLuc | ELG1 genotoxic | SMN2 splice enh
CCOC(=O)c1cnc2c(ccc3ccccc32)c1N | 1.6µM* | 1.1µM* | ? | . | 8.2µM* | .
CC(=O)c1ccc(OCc2ccccc2)c(C)c1O | 16% | 4% | 17µM* | 14% | ? | ?
CCCC(=O)N1CCCC(c2nc(-c3cccc(OC)c3)no2)C1 (centres undefined) | 3.5µM* | 1.4µM* | 9.5µM* | -3% | ? | 11µM*
Cc1cc(/C=C2\C(=N)N3N=C(CC(=O)N4CCOCC4)SC3=NC2=O)c(C)n1-c1ccccc1 | -3% | 4% | 11µM* | . | 6% | .
COc1ccc(CCNC(=O)CCn2c(=O)c3ccccc3n(Cc3cc(C)ccc3C)c2=O)cc1OC | . | . | -1% | . | . | -3%
COCCN=c1scc(-c2ccco2)n1/N=C/c1ccc(O)c(O)c1O | -4% | -5% | 17µM* | -2% | 9% | 7%
COc1ccc2c(C)c(CCC(=O)NCCc3ccc(OC)c(OC)c3)c(=O)oc2c1 | . | . | 5% | . | . | -4%
COc1ccc(NC(=O)CC2NCCNC2=O)c(OC)c1 (centres undefined) | . | . | -1% | . | . | 3%
O=C(N/N=C/c1cccnc1)c1ccc([N+](=O)[O-])cc1 | -4% | -2% | 15µM* | -2% | 0% | -12%
CC(C)C(=O)Nc1cccc(C(=O)Nc2nnc(C(C)C)s2)c1 | 2.8µM* | 1.4µM* | ? | 0% | ? | 11µM*
COc1ccc(C(=O)Nc2nc3ccccc3[nH]2)cc1S(=O)(=O)N1CCCC1 | 3% | -2% | ? | -4% | 3% | 18%
COc1cccc2[nH]c(=O)c(-c3ccccc3)cc12 | 3.5µM* | 2.8µM* | 12µM* | . | ? | .
CC(=O)Nc1cccc(N(C)S(C)(=O)=O)c1 | -1% | -4% | -3% | 0% | 0% | 8%
Cc1noc(-c2ccc(-c3noc(-c4cccc(Cl)c4)n3)cc2)n1 | . | . | -2% | . | . | .
Cc1cc(C)c(NC(=O)C2CCN(C(=O)N3CC(C)Oc4ccc(Cl)cc43)CC2)c(C)c1 (centres undefined) | . | . | -9% | . | . | .
NC(=O)C1CCN(c2nc(-c3ccccc3[N+](=O)[O-])cs2)CC1 | . | . | -1% | . | . | .
NC(=O)c1ccccc1NC(=O)/C=C/c1ccc(Cl)cc1 | 1.8µM* | 2.5µM* | 1.7µM* | -10% | 3.7µM* | 13µM*
CCc1ccc2oc(-c3ccc(NC(C)=O)cc3)nc2c1 | ? | 0.63µM* | 1.9µM* | . | 3.3µM* | .
CCCn1c(CCC(=O)Nc2cc(OC)cc(OC)c2)nc2cccnc21 | . | . | 5% | . | . | -12%
COc1ccc(OC)c2sc(NC(=O)c3cccc(N4C(=O)CCC4=O)c3)nc12 | -1% | 0% | 2% | . | 14% | .
Nc1ccccc1SCC(=O)Nc1ccc2c(c1)OCCO2 | 2.2µM* | 3.2µM* | 19µM* | . | ? | .
O=C(NCCC1=CCCCC1)c1cnc2n(c1=O)CCS2 | ? | ? | ? | -1% | ? | 11µM*
CCC(=O)NC1CCc2cccc(OC)c2C1 (centres undefined) | . | . | . | . | . | -3%
Cc1ccc(CCNC(=O)C2CC(c3ccccc3[N+](=O)[O-])=NO2)cc1 (centres undefined) | -2% | -4% | -1% | 0% | -1% | -6%
COc1cccc(Cn2c(=O)c(-c3cccc(C#N)c3)nc3cnc(Nc4ccccc4)nc32)c1 | . | . | . | -2% | . | -10%
